According to PubChem BioAssay AID1159580 (chemical genetic matrix, 2015):
Several values for one entry are separate records, joined by “and”; a condition that tells them apart may be missing. Equal entries are not always repeated. The whole screen tested about 5,500 compounds, of which about 2,000 (36%) were called active. Inconclusive results (about 18%) are left out. Rule as the data show it: active = normalized growth mostly below about 0.91 (no sharp cut-off); inconclusive = no clear call, values can overlap the other calls; inactive = mostly above about 0.92. Some of the results follow.

Experiment: chemical genetic growth profiling, strain panel (AID 1159580);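 also: tested at 20 µM; growth read once vehicle control cultures reached saturation at 30 °C; 1 = growth at the plate median or of vehicle wells; lower values mean less growth of the strain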
Settings: S. cerevisiae deletion strains, growth OD
[1] = locus YDR150W, strain NUM1, stronger effect = lower value
[2] = locus YGR229C, strain SMI1, stronger effect = lower value
[3] = locus YMR307W, strain GAS1, stronger effect = lower value
[4] = locus YNL153C, strain GIM3, stronger effect = lower value
[5] = locus YNL322C, strain KRE1, stronger effect = lower value
[6] = locus YPL055C, strain LGE1, stronger effect = lower value

Measured: normalized growth

Cc1c(C)c2c(c(C)c1O)CCC(C)(CCCC(C)CCCC(C)CCCC(C)C)O2 (centres undefined)
inactive: locus YAL021C, strain ccr4, stronger effect = lower value 1 | locus YAL026C, strain drs2, stronger effect = lower value 0.972 | locus YAL030W, strain snc1, stronger effect = lower value 0.983 | locus YBL061C, strain skt5, stronger effect = lower value 0.989 | locus YBR009C, strain hhf1, stronger effect = lower value 0.965 | locus YBR021W, strain FUR4, stronger effect = lower value 1.03 | locus YBR023C, strain chs3, stronger effect = lower value 0.988 | locus YBR171W, strain sec66, stronger effect = lower value 0.986 | locus YBR229C, strain ROT2, stronger effect = lower value 1 | locus YBR231C, strain swc5, stronger effect = lower value 0.935 | locus YBR279W, strain paf1, stronger effect = lower value 0.99 | locus YCL011C, strain gbp2, stronger effect = lower value 0.972 | locus YCL016C, strain dcc1, stronger effect = lower value 0.982 | locus YCL029C, strain bik1, stronger effect = lower value 1 | locus YCL061C, strain MRC1, stronger effect = lower value 0.987 | locus YCL069W, strain vba3, stronger effect = lower value 0.988 | locus YCR088W, strain abp1, stronger effect = lower value 0.985 | locus YDL005C, strain med2, stronger effect = lower value 0.983 | locus YDL035C, strain GPR1, stronger effect = lower value 1.02 | locus YDL040C, strain nat1, stronger effect = lower value 0.99 | locus YDL074C, strain BRE1, stronger effect = lower value 1.02 | locus YDL101C, strain DUN1, stronger effect = lower value 1.01 | locus YDL134C, strain PPH21, stronger effect = lower value 1.01 | locus YDL185W, strain tfp1, stronger effect = lower value 1 | locus YDL192W, strain arf1, stronger effect = lower value 1.02 | locus YDR001C, strain nth1, stronger effect = lower value 0.981 | locus YDR069C, strain doa4, stronger effect = lower value 0.968 | locus YDR101C, strain arx1, stronger effect = lower value 1.01 | locus YDR137W, strain rgp1, stronger effect = lower value 0.966 | [1] 1.01 | locus YDR159W, strain sac3, stronger effect = lower value 0.956 | locus YDR162C, strain NBP2, stronger effect = lower value 0.993 | locus YDR195W, strain ref2 0.949 | locus YDR297W, strain sur2, stronger effect = lower value 0.978 | locus YDR318W, strain mcm21, stronger effect = lower value 1 | locus YDR334W, strain swr1, stronger effect = lower value 0.985 | locus YDR335W, strain msn5, stronger effect = lower value 0.988 | locus YDR388W, stronger effect = lower value 0.976 | locus YDR392W, strain spt3, stronger effect = lower value 0.929 | locus YDR502C, strain sam2, stronger effect = lower value 0.987 | locus YEL003W, strain gim4, stronger effect = lower value 0.979 | locus YEL037C, strain rad23, stronger effect = lower value 0.987 | locus YEL061C, strain CIN8 (second series), stronger effect = lower value 0.983 | locus YEL061C, strain CIN8, stronger effect = lower value 1.01 | locus YER015W, strain faa2, stronger effect = lower value 0.986 | locus YER016W, strain bim1, stronger effect = lower value 0.975 | locus YER110C, stronger effect = lower value 1 | locus YER111C, strain swi4, stronger effect = lower value 0.985 | locus YER155C, strain BEM2 (second series), stronger effect = lower value 0.97 | locus YER155C, strain BEM2, stronger effect = lower value 1 | locus YER167W, strain BCK2, stronger effect = lower value 1.01 | locus YFR010W, strain ubp6, stronger effect = lower value 0.988 | locus YGL078C, strain dbp3, stronger effect = lower value 0.999 | locus YGL086W, strain mad1, stronger effect = lower value 1.02 | locus YGL167C, strain pmr1, stronger effect = lower value 0.968 | locus YGL173C, strain kem1, stronger effect = lower value 0.985 | locus YGL227W, strain vid30, stronger effect = lower value 0.977 | locus YGL240W, strain doc1, stronger effect = lower value 0.981 | locus YGL248W, strain PDE1, stronger effect = lower value 1.01 | locus YGL253W, strain hxk2, stronger effect = lower value 0.995 | locus YGR078C, strain PAC10, stronger effect = lower value 1 | locus YGR135W, strain pre9, stronger effect = lower value 1.02 | [2] 1.02 | locus YGR252W, strain gcn5, stronger effect = lower value 0.95 | locus YHR013C, strain ard1, stronger effect = lower value 0.928 | locus YHR027C, strain rpn1, stronger effect = lower value 0.993 | locus YHR030C, strain SLT2, stronger effect = lower value 1.01 and 0.996 | locus YHR079C, strain IRE1 (second series), stronger effect = lower value 1 | locus YHR079C, strain IRE1, stronger effect = lower value 1.02 | locus YHR094C, strain hxt1, stronger effect = lower value 1 | locus YHR129C, strain ARP1, stronger effect = lower value 1.01 | locus YHR142W, strain chs7, stronger effect = lower value 0.994 | locus YHR200W, strain rpn10, stronger effect = lower value 0.995 | locus YIL066C, strain RNR3, stronger effect = lower value 1.01 | locus YIL073C, strain SPO22, stronger effect = lower value 1.05 | locus YIL125W, strain kgd1, stronger effect = lower value 1.03 | locus YIR030C, strain dcg1, stronger effect = lower value 0.997 | locus YJL092W, strain hpr5, stronger effect = lower value 0.975 | locus YJL095W, strain BCK1 (second series), stronger effect = lower value 0.989 | locus YJL095W, strain BCK1, stronger effect = lower value 0.998 and 1 | locus YJL115W, strain asf1, stronger effect = lower value 0.985 | locus YJL129C, strain trk1, stronger effect = lower value 1.02 | locus YJL134W, strain LCB3, stronger effect = lower value 1 | locus YJL154C, strain vps35, stronger effect = lower value 0.987 | locus YJL164C, strain tpk1, stronger effect = lower value 1.01 | locus YJL166W, strain qcr8, stronger effect = lower value 0.993 | locus YJL168C, strain set2, stronger effect = lower value 1 | locus YJL187C, strain SWE1 (second series), stronger effect = lower value 0.997 | locus YJL187C, strain SWE1, stronger effect = lower value 0.982 | locus YJR043C, strain POL32, stronger effect = lower value 1 | locus YJR066W, strain TOR1, stronger effect = lower value 0.972 | locus YKL009W, strain mrt4, stronger effect = lower value 0.969 | locus YKL068W, stronger effect = lower value 0.993 | locus YKL085W, strain MDH1 (second series), stronger effect = lower value 0.99 | locus YKL085W, strain MDH1, stronger effect = lower value 0.99 | locus YKL160W, strain elf1, stronger effect = lower value 1.01 | locus YKL190W, strain CNB1, stronger effect = lower value 1 | locus YKR001C, strain vps1, stronger effect = lower value 0.996 | locus YKR026C, strain gcn3, stronger effect = lower value 0.986 | locus YKR091W, strain srl3, stronger effect = lower value 0.982 | locus YLL001W, strain dnm1, stronger effect = lower value 0.983 | locus YLL026W, stronger effect = lower value 0.982 | locus YLL041C, strain sdh2, stronger effect = lower value 0.985 | locus YLR027C, strain aat2, stronger effect = lower value 0.993 | locus YLR039C, strain RIC1, stronger effect = lower value 1.02 | locus YLR058C, strain SHM2, stronger effect = lower value 1 | locus YLR102C, strain apc9, stronger effect = lower value 1 | locus YLR113W, strain HOG1, stronger effect = lower value 0.966 | locus YLR221C, strain rsa3, stronger effect = lower value 1.01 | locus YLR258W, strain gsy2, stronger effect = lower value 0.967 | locus YLR262C, strain YPT6 (second series), stronger effect = lower value 0.98 | locus YLR262C, strain YPT6, stronger effect = lower value 1.01 | locus YLR268W, strain sec22, stronger effect = lower value 1.01 | locus YLR320W, strain mms22, stronger effect = lower value 0.988 | locus YLR330W, strain CHS5, stronger effect = lower value 1 | locus YLR342W, strain FKS1 (second series), stronger effect = lower value 1.02 | locus YLR342W, strain FKS1, stronger effect = lower value 0.978 | locus YLR357W, strain rsc2, stronger effect = lower value 1 | locus YLR370C, strain arc18, stronger effect = lower value 0.995 | locus YLR371W, strain rom2, stronger effect = lower value 1.04 | locus YLR384C, strain iki3, stronger effect = lower value 0.978 | locus YLR418C, strain cdc73, stronger effect = lower value 0.968 | locus YML016C, strain PPZ1, stronger effect = lower value 1 | locus YML032C, strain rad52, stronger effect = lower value 0.987 | locus YML120C, strain ndi1, stronger effect = lower value 1.03 | locus YML124C, strain tub3, stronger effect = lower value 0.993 | locus YMR058W, strain fet3, stronger effect = lower value 1.01 | locus YMR078C, strain ctf18, stronger effect = lower value 1.02 | locus YMR125W, strain sto1, stronger effect = lower value 0.95 | locus YMR129W, stronger effect = lower value 0.979 | locus YMR205C, strain PFK2, stronger effect = lower value 0.933 | locus YMR223W, strain ubp8, stronger effect = lower value 1 | locus YMR231W, strain pep5, stronger effect = lower value 0.977 | locus YMR263W, strain SAP30, stronger effect = lower value 1.01 | [3] 1.01 | locus YNL067W, strain RPL9B, stronger effect = lower value 1 | locus YNL071W, strain lat1, stronger effect = lower value 0.994 | [4] 1.01 | locus YNL183C, strain NPR1, stronger effect = lower value 0.961 | locus YNL209W, strain ssb2, stronger effect = lower value 0.984 | locus YNL233W, strain BNI4, stronger effect = lower value 1.02 | locus YNL248C, strain rpa49, stronger effect = lower value 1.03 | locus YNL250W, strain rad50, stronger effect = lower value 1.01 | locus YNL271C, strain bni1, stronger effect = lower value 0.988 | locus YNL298W, strain CLA4, stronger effect = lower value 0.965 | locus YNL307C, strain MCK1, stronger effect = lower value 1 | locus YNL322C, strain KRE1 (second series), stronger effect = lower value 0.994 | [5] 1 | locus YNR049C, strain mso1, stronger effect = lower value 0.988 | locus YNR052C, strain pop2, stronger effect = lower value 1.02 | locus YOL012C, strain htz1 0.962 | locus YOL147C, strain pex11, stronger effect = lower value 0.997 | locus YOR001W, strain rrp6, stronger effect = lower value 1.02 | locus YOR061W, strain CKA2, stronger effect = lower value 1.01 | locus YOR069W, strain VPS5, stronger effect = lower value 1 | locus YOR070C, strain gyp1, stronger effect = lower value 0.988 | locus YOR080W, strain dia2, stronger effect = lower value 0.985 | locus YOR083W, strain WHI5, stronger effect = lower value 1.01 | locus YOR106W, strain vam3, stronger effect = lower value 1.01 | locus YOR136W, strain idh2, stronger effect = lower value 1.01 | locus YOR144C, strain elg1, stronger effect = lower value 0.985 | locus YOR184W, strain ser1, stronger effect = lower value 0.999 | locus YOR231W, strain MKK1, stronger effect = lower value 0.972 | locus YOR265W, strain rbl2, stronger effect = lower value 0.996 | locus YOR270C, strain vph1, stronger effect = lower value 1.09 | locus YOR290C, strain snf2, stronger effect = lower value 1 | locus YOR316C, strain cot1, stronger effect = lower value 0.995 | locus YPL051W, strain arl3, stronger effect = lower value 1.01 | [6] 1.01 | locus YPL078C, strain atp4, stronger effect = lower value 1.02 | locus YPL106C, strain sse1, stronger effect = lower value 0.966 | locus YPL240C, strain hsp82, stronger effect = lower value 0.98 | locus YPL256C, strain CLN2, stronger effect = lower value 1.02 | locus YPR119W, strain clb2, stronger effect = lower value 0.997 | locus YPR141C, strain kar3, stronger effect = lower value 1 | locus YPR163C, strain tif3, stronger effect = lower value 1 | locus YPR167C, strain met16, stronger effect = lower value 0.984 | strain wtn01, stronger effect = lower value 1.01

Cc1c(C)c2c(c(C)c1O)CCC(C)(CN1CCN(c3cc(N4CCCC4)nc(N4CCCC4)n3)CC1)O2 (centres undefined)
active: locus YAL040C, strain CLN3, stronger effect = lower value 0.579 | locus YER002W, strain NOP16, stronger effect = lower value 1.15 [resistant] | locus YNL175C, strain NOP13, stronger effect = lower value 1.09 [resistant]
inactive: locus YCL061C, strain MRC1 (second series), stronger effect = lower value 0.993 | [1] 0.997 | locus YDR363W, strain ESC2, stronger effect = lower value 0.96 | [2] 0.944 | locus YJR075W, strain HOC1, stronger effect = lower value 0.959 | [3] 1 | locus YNL128W, strain TEP1, stronger effect = lower value 1.07 | [4] 0.995 | locus YNL197C, strain WHI3, stronger effect = lower value 1.08 | locus YNL224C, strain SQS1, stronger effect = lower value 1.07 | [5] 0.961 | locus YOR083W, strain WHI5 (second series), stronger effect = lower value 1.04 | [6] 0.891
